Measurements from the supplement of paper PMC9135407.
Several values for one entry are separate records, joined by “and”; a condition that tells them apart may be missing. Equal entries are not always repeated. Structures can show the parent of a compound that is named as a salt. The campaign covered roughly 5,800 compounds. About 620 (11%) showed activity. What follows is part of a selection rich in actives, with near analogues and random picks from the rest. A number with no mark means an inactive call.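 Rule for the calls: active = score above a cut-off or among the top three wells of a plate; in these data no inactive exceeds 0.85.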

System: primary human hepatic stellate cells (donor 1)
Assay: scaled lipid accumulation score (0 = DMSO-like, 1 = nortriptyline-like); higher = stronger HSC inactivation (lipid re-accumulation), active = hit call of the paper
Settings: 48 h
[1] = library stock concentration: 10 mM
[2] = library stock concentration: 1 mM
[3] = library stock concentration: 3.33 mM

SMILES: COc1cc2c(cc1OC)[C@@]13CCN4CC5=CCO[C@H]6CC(=O)N2[C@H]1[C@H]6[C@H]5C[C@H]43 [Brucine]
- scaled lipid accumulation score (library stock concentration: 5.1 mM): ≤ 0
- scaled lipid accumulation score [1]: ≤ 0

SMILES: O=c1c2ccccc2[se]n1-c1ccccc1 [Ebselen] [listing 1 of 3 here]
- scaled lipid accumulation score: 0.867 (active)

SMILES: O=c1c2ccccc2[se]n1-c1ccccc1
- scaled lipid accumulation score [1]: 1.07 (active)

SMILES: O=c1c2ccccc2[se]n1-c1ccccc1 [Ebselen] [listing 2 of 3 here]
- scaled lipid accumulation score (library stock concentration: 18.2 mM): 0.952 (active)

SMILES: O=c1c2ccccc2[se]n1-c1ccccc1 [Ebselen] [listing 3 of 3 here]
- scaled lipid accumulation score [2]: ≤ 0

SMILES: CNC1=Nc2ccc(Cl)cc2C(c2ccccc2)=[N+]([O-])C1
- scaled lipid accumulation score [1]: 0.036

SMILES: CCCCC/C=C\C/C=C\C/C=C\C/C=C\CCCCOC(CO)CO [2-Arachidonyl Glycerol ether]
- scaled lipid accumulation score [2]: ≤ 0

SMILES: COc1ccc2cc(C(C#N)OC(=O)OCC3OC3c3ccccc3)ccc2c1 (stereo not given) [Epoxy Fluor 7]
- scaled lipid accumulation score [2]: 0.009

SMILES: Cc1cc2c(C(C)C)c(O)c(O)c(C=O)c2c(O)c1-c1c(C)cc2c(C(C)C)c(O)c(O)c(C=O)c2c1O [listing 1 of 2 here]
- scaled lipid accumulation score [3]: ≤ 0
- scaled lipid accumulation score [1]: 0.142

SMILES: Cc1cc2c(C(C)C)c(O)c(O)c(C=O)c2c(O)c1-c1c(C)cc2c(C(C)C)c(O)c(O)c(C=O)c2c1O [listing 2 of 2 here]
- scaled lipid accumulation score [1]: 0.999 (active)

SMILES: Cc1cc2c(C(C)C)c(O)c(O)c(C=O)c2c(O)c1-c1c(C)cc2c(C(C)C)c(O)c(O)c(C=O)c2c1O [Gossypol]
- scaled lipid accumulation score: ≤ 0
- scaled lipid accumulation score [3]: 0.016
- scaled lipid accumulation score [1]: 0.824 and 0.57

SMILES: CC(N)Cc1ccc(O)cc1 (stereo not given) [Hydroxyamphetamine hydrobromide]
- scaled lipid accumulation score [1]: ≤ 0

SMILES: CC(C)=CCC[C@]1(C)C=Cc2c(O)c3c(c(CC=C(C)C)c2O1)O[C@]12C(=C[C@@H]4C[C@H]1C(C)(C)O[C@@]2(C/C=C(/C)C(=O)O)C4=O)C3=O [Gambogic acid]
- scaled lipid accumulation score [1]: 0.672

SMILES: CCCCCCC(C)(C)c1cc(OC)c2c(c1)OC(C)(C)[C@@H]1CC=C(C)C[C@@H]21
- scaled lipid accumulation score [2]: ≤ 0

SMILES: O=C1CSC(c2ccccc2Cl)c2cc(Cl)ccc2N1 (stereo not given)
- scaled lipid accumulation score [1]: ≤ -0.006
- scaled lipid accumulation score (library stock concentration: 15.4 mM): 0.158

SMILES: CC[C@@]1([C@H]2O[C@H]([C@H]3O[C@@](O)(CO)[C@H](C)C[C@@H]3C)C[C@H]2C)CC[C@H]([C@@]2(C)CC[C@]3(C[C@H](O)[C@@H](C)[C@@H]([C@H](C)[C@H](OC)[C@@H](C)C(=O)O)O3)O2)O1 [Monensin sodium]
- scaled lipid accumulation score (library stock concentration: 7.2 mM): 0.508

SMILES: CC[C@@]1([C@@H]2O[C@@H]([C@H]3O[C@@](O)(CO)[C@H](C)C[C@@H]3C)C[C@@H]2C)CC[C@H]([C@]2(C)CC[C@]3(C[C@H](O)[C@@H](C)[C@@H]([C@@H](C)[C@@H](OC)[C@H](C)C(=O)O)O3)O2)O1 [Monensin sodium salt]
- scaled lipid accumulation score: 0.541

SMILES: C=C1[C@H]2C[C@@]3([C@@H]1O)[C@@H](C[C@@H]2O)[C@]12[C@@H]4C[C@H]3[C@H]1N(CC)C[C@]4(C)CC[C@@H]2O [Napelline]
- scaled lipid accumulation score: ≤ 0

SMILES: NCCC(O)C(=O)NC1CC(N)C(OC2OC(CN)C(O)[C@H](O)[C@@H]2N)[C@H](OC2O[C@H](CO)[C@@H](O)[C@@H]2O)[C@@H]1O (stereo not given in full) [Butirosin disulfate salt]
- scaled lipid accumulation score: 0.015

SMILES: COc1ccc(/C=C\c2cc(OC)cc(OC)c2)cc1 [cis-trismethoxy Resveratrol]
- scaled lipid accumulation score [2]: 0.097

SMILES: N[C@]1(C(=O)O)CC[C@H](C(=O)O)C1
- scaled lipid accumulation score [1]: 0.035

SMILES: C[C@H]1O[C@@H](O[C@@H]2C[C@H](O)[C@]3(CO)[C@H]4[C@H](O)C[C@]5(C)[C@H](C6=CC(=O)OC6)CC[C@]5(O)[C@@H]4CC[C@]3(O)C2)[C@@H](O)[C@H](O)[C@H]1O.O.O.O.O.O.O.O.O [Ouabain]
- scaled lipid accumulation score [3]: 1.05 (active)
- scaled lipid accumulation score [1]: 1.06 (active)

SMILES: C[C@@H]1O[C@@H](O[C@H]2C[C@@H](O)[C@]3(CO)[C@H]4[C@H](O)C[C@]5(C)[C@@H](C6=CC(=O)OC6)CC[C@]5(O)[C@@H]4CC[C@]3(O)C2)[C@H](O)[C@H](O)[C@H]1O.O.O.O.O.O.O.O.O [Strophantine octahydrate]
- scaled lipid accumulation score: 1.02 (active)

SMILES: CCCCC/C=C\C/C=C\C/C=C\C/C=C\CCCC(=O)Nc1ccc2c(C)cc(=O)oc2c1 [AMC Arachidonoyl Amide]
- scaled lipid accumulation score [2]: 0.06

SMILES: C/C=C1\C[C@@H](C)[C@](O)(CO)C(=O)OCC2=CCN3CC[C@@H](OC1=O)[C@@H]23 [Retrorsine]
- scaled lipid accumulation score: ≤ 0

SMILES: COc1c(C[C@@H](C)OC(=O)Oc2ccc(O)cc2)c2c3c(C[C@@H](C)OC(=O)c4ccccc4)c(OC)c(=O)c4c(O)cc(OC)c(c5c(OC)cc(O)c(c1=O)c52)c43 [Calphostin C]
- scaled lipid accumulation score (library stock concentration: 600 uM): 0.094

SMILES: C=C[C@]12CN(C)[C@@H]3[C@H]4CO[C@H](C[C@H]41)[C@]1(C(=O)Nc4ccccc41)[C@@H]32 [Gelsemine]
- scaled lipid accumulation score: ≤ 0

SMILES: C=CCc1ccccc1OCC(O)CNC1(C)CCC(C(C)(C)NC(=O)CBr)CC1 (stereo not given) [Bromoacetyl alprenolol menthane]
- scaled lipid accumulation score [1]: ≤ 0

SMILES: CO[C@@H]1C[C@@H](C[C@H]2CC[C@H](C)[C@H]([C@@H](C)C(=O)O)O2)O[C@]2(O[C@](C)([C@H]3CC[C@@](C)([C@@H]4O[C@@H]([C@H]5O[C@@](O)(CO)[C@H](C)C[C@@H]5C)C[C@@H]4C)O3)C[C@H]2C)[C@@H]1C [Nigericin]
- scaled lipid accumulation score (library stock concentration: 6.9 mM): 0.535

SMILES: CO[C@H]1CC[C@@H](O[C@H]2C[C@H]([C@]3(C)CC[C@]4(C[C@H](O)[C@@H](C)[C@@H]([C@@H](C)/C=C(\C)C(=O)[C@H](C)C[C@H](C)C(=O)O)O4)O3)O[C@]3(O[C@@H]([C@H]4O[C@@](O)(CO)[C@H](C)C[C@@H]4C)C[C@@H]3C)[C@@H]2C)O[C@@H]1C [Nanchangmycin]
- scaled lipid accumulation score [3]: 1.27 (active)
- scaled lipid accumulation score [1]: 0.663

SMILES: NC(Cc1cc(O)c(O)cc1O)C(=O)O (racemic) [6-Hydroxy-DL-DOPA]
- scaled lipid accumulation score [1]: ≤ -0.07

SMILES: CC(=O)O[C@H]1C[C@H](O[C@H]2[C@@H](O)C[C@H](O[C@H]3[C@@H](O)C[C@H](O[C@H]4CC[C@@]5(C)[C@H](CC[C@@H]6[C@@H]5C[C@@H](O)[C@]5(C)[C@@H](C7=CC(=O)OC7)CC[C@]65O)C4)O[C@@H]3C)O[C@@H]2C)O[C@H](C)[C@H]1O[C@@H]1O[C@H](CO)[C@@H](O)[C@H](O)[C@H]1O [Lanatoside C]
- scaled lipid accumulation score: 1.08 (active)

SMILES: C[C@]12CC[C@H](O)C[C@H]1CC[C@@H]1[C@@H]2C[C@@H](O)[C@]2(C)[C@@H](C3=CC(=O)OC3)CC[C@]12O [Digoxigenin]
- scaled lipid accumulation score: 0.991 (active)

SMILES: CC(=O)O[C@H]1C[C@H](O[C@H]2[C@@H](O)C[C@H](O[C@H]3[C@@H](O)C[C@H](O[C@H]4CC[C@@]5(C)[C@H](CC[C@@H]6[C@@H]5C[C@@H](O)[C@]5(C)[C@@H](C7=CC(=O)OC7)CC[C@]65O)C4)O[C@@H]3C)O[C@@H]2C)O[C@H](C)[C@H]1O[C@@H]1O[C@H](CO)[C@@H](O)[C@H](O)[C@H]1O [Lanatoside c]
- scaled lipid accumulation score (library stock concentration: 2 mM): 0.894 (active)
- scaled lipid accumulation score [1]: 0.892 (active)

SMILES: C[C@]12CC[C@@H](O)C[C@H]1CC[C@@H]1[C@@H]2CC[C@]2(C)C(=O)CC[C@@H]12 [3-alpha-Hydroxy-5-beta-androstan-17-one]
- scaled lipid accumulation score: ≤ 0

SMILES: C[C@]12CC[C@@H](O)C[C@@H]1CC[C@@H]1[C@@H]2CC[C@]2(C)C(=O)CC[C@@H]12 [Androsterone]
- scaled lipid accumulation score: 0.083

SMILES: C[C@@H]1O[C@@H](O[C@H]2CC[C@]3(C=O)[C@H]4CC[C@]5(C)[C@@H](C6=CC(=O)OC6)CC[C@]5(O)[C@@H]4CC[C@]3(O)C2)[C@H](O)[C@H](O)[C@H]1O [Convallatoxin]
- scaled lipid accumulation score [1]: 0.656

SMILES: C[C@]12CC[C@H](O)C[C@@H]1CC[C@@H]1[C@@H]2CC[C@]2(C)C(=O)CC[C@@H]12 [Epiandrosterone]
- scaled lipid accumulation score: 0.082
- scaled lipid accumulation score [3]: ≤ 0
- scaled lipid accumulation score [1]: ≤ 0

SMILES: CO[C@H]1[C@H](O)[C@@H](O[C@H]2CC[C@]3(C=O)C4CC[C@]5(C)[C@@H](C6=CC(=O)OC6)CC[C@]5(O)C4CC[C@@H]3C2)O[C@@H](C)[C@@H]1O (stereo not given in full) [Peruvoside]
- scaled lipid accumulation score [1]: 0.873 (active)

SMILES: CC(=O)[C@H]1CC[C@H]2[C@@H]3CC[C@H]4C[C@H](O)CC[C@]4(C)[C@H]3CC[C@]12C [5alpha-Pregnan-3alpha-ol-20-one]
- scaled lipid accumulation score [1]: ≤ 0

SMILES: C[C@]12CC[C@H](O)C[C@H]1CC[C@@H]1[C@@H]2CC[C@]2(C)[C@@H](C3=CC(=O)OC3)CC[C@]12O [Digitoxigenin]
- scaled lipid accumulation score: 0.936 (active)

SMILES: C[C@H]1CC[C@]2(NC1)O[C@H]1C[C@H]3[C@@H]4CC[C@H]5C[C@@H](O[C@@H]6O[C@H](CO)[C@H](O[C@@H]7O[C@H](CO)[C@@H](O)[C@H](O[C@@H]8OC[C@@H](O)[C@H](O)[C@H]8O)[C@H]7O[C@@H]7O[C@H](CO)[C@@H](O)[C@H](O)[C@H]7O)[C@H](O)[C@H]6O)CC[C@]5(C)[C@H]4CC[C@]3(C)[C@H]1[C@@H]2C [Tomatine]
- scaled lipid accumulation score: 0.319

SMILES: CCCCCCCC/C=C\CCCCCCCC(=O)OC[C@@H](COP(O)(O)=S)OC
- scaled lipid accumulation score [2]: 0.084

SMILES: NC(=NN=Cc1ccc(-c2cccc([N+](=O)[O-])c2)o1)N[N+](=O)[O-] [ERK Inhibitor III]
- scaled lipid accumulation score [3]: ≤ 0

SMILES: Cn1c2c(c3ccccc31)CCNCC2
- scaled lipid accumulation score [1]: 0.326
